Among the data in PubChem BioAssay are z-score and composite z-score values, retold here.

Active and inactive are the calls of the source. Unless noted, how the calls were made is not given here.

Test [1] is described as follows: compound effects on lung adenocarcinoma cell viability – A549, calcein-AM fluorescence, 48 h, basal, profiling panel (AID 1162). Further: test concentration not given here. To be noted: higher = more signal.
A short description of test [2]: compound effects on differentiated 3T3-L1 adipocyte viability – cell-based, 3T3-L1 adipocytes, calcein-AM fluorescence, 48 h, basal, profiling panel (AID 1163). Further: test concentration not given here. To be noted: 3T3-L1 adipocytes viability, higher = more signal.
Test [3] in a line: compound effects on hepatocellular carcinoma cell viability – HepG2, calcein-AM fluorescence, 48 h, basal, profiling panel (AID 1164). Further: test concentration not given here. Conditions: higher = more signal.
A short description of test [4]: compound effects on multiple myeloma cell viability – MM1S, calcein-AM fluorescence, 48 h, basal, profiling panel (AID 1165).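 Further: viability of MM1S multiple myeloma cells under basal unstimulated conditions; test concentration not given here.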 To be noted: higher = more signal.
The nature of test [5]: calcein-AM signal in unstimulated myeloma cells – cell-based, calcein-AM fluorescence, 48 h, PK04 Diversity Set, profiling panel (AID 1166).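 Further: cells grown under basal conditions without added stimulus; test concentration not given here.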 To be noted: RPMI8226 myeloma viability, higher = more signal.
Test [6] in a line: JC-1 mitochondrial signal, unstimulated HepG2 cells – cell-based, JC-1 fluorescence, 24 h, 100 nL compound, profiling panel (AID 1167). Further: test concentration not given here. Conditions: HepG2 mitochondrial potential, higher = more signal.
Test [7] can be described thus: JC-1 mitochondrial signal, unstimulated adipocytes – cell-based, JC-1 fluorescence, 3T3-L1 adipocytes, 24 h, 100 nL compound, profiling panel (AID 1168). Further: test concentration not given here. To be noted: JC-1 mitochondrial fluorescence, higher = more signal, called active from +8 up or from −8 down.
Test [8] can be described thus: JC-1 mitochondrial signal, unstimulated myeloma cells – cell-based, JC-1 fluorescence, RPMI8226, 24 h, 100 nL compound, profiling panel (AID 1169). Further: test concentration not given here. Conditions: JC-1 mitochondrial potential fluorescence, higher = more signal.
The nature of test [9]: JC-1 mitochondrial signal, unstimulated MM1S myeloma – cell-based, JC-1 fluorescence, 24 h, 100 nL compound, profiling panel (AID 1170). Further: test concentration not given here. Conditions: MM1S mitochondrial potential, higher = more signal.
Test [10] in a line: resazurin metabolic signal in A549 cells – cell-based, resazurin fluorescence, 24 h, PK04 Diversity Set, profiling panel (AID 1171). Further: test concentration not given here. To be noted: A549 viability, higher = more signal, called active from +8 up or from −8 down.
The nature of test [11]: resazurin metabolic signal in HepG2 cells – cell-based, resazurin fluorescence, 24 h, PK04 Diversity Set, profiling panel (AID 1172). Further: test concentration not given here. To be noted: HepG2 viability, higher = more signal.
Test [12] can be described thus: budding yeast growth changes without added modifier – OD600, strain BY4716, 24 h, basal condition, primary screen (AID 1173). To be noted: S. cerevisiae BY4716 growth, OD600, 24 h; higher = more signal, called active from +8 up or from −8 down.
Test [13] in a line: viability profiling in MM1S myeloma cells – cell-based, resazurin fluorescence, basal, 24 h, PK04 Diversity Set, profiling panel (AID 1174). Further: test concentration not given here. To be noted: higher = more signal, called active from +8 up or from −8 down.
For test [14], the target named is Dihydroorotate dehydrogenase (quinone), mitochondrial (Plasmodium falciparum (isolate 3D7)) (UniProt Q08210). Put plainly: inhibition of P. falciparum DHODH – biochemical, C-terminal His tag, absorbance 600 nm, primary screen (AID 1175).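 Further: recombinant parasite enzyme with a five histidine tag at its C terminus; test concentration not given here.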 To be noted: PfDHODH enzyme, DCIP absorbance 600 nm; higher = more signal, called active from +8 up or from −8 down.
Chain of Dihydroorotate dehydrogenase (quinone), mitochondrial (Plasmodium falciparum (isolate 3D7)) (Q08210 whole entry, looked up): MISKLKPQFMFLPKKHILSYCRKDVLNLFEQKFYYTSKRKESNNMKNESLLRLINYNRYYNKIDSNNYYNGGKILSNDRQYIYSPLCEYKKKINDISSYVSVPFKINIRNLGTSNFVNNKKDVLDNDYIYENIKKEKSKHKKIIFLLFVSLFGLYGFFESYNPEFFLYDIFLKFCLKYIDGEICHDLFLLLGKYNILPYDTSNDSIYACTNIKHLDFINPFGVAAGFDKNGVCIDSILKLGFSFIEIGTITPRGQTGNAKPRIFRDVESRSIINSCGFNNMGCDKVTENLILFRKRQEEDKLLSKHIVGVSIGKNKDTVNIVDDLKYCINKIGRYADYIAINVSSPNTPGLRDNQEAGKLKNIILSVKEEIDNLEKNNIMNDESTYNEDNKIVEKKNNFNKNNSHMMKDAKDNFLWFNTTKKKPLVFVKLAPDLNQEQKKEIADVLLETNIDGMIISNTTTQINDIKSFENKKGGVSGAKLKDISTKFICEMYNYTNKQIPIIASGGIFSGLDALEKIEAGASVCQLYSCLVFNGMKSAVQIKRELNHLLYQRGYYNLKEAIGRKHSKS
Test [15] in a line: inhibition of PAO1 biofilm formation – strain PAO1, LB-PBS medium, absorbance 600 nm, primary screen (AID 1176). Further: test concentration not given here. Conditions: P. aeruginosa PAO1 growth/biofilm, A600, 12 h; higher = more signal.
Test [16] can be described thus: growth modulation of vineyard yeast isolate – strain RM11-1a, OD600, basal, 24 h, primary screen (AID 1177).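 Further: cultures grown under basal conditions with no added stressor; test concentration not given here.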 Conditions: S. cerevisiae RM11-1a growth, OD600, 24 h; higher = more signal, called active from +8 up or from −8 down.
Test [17] can be described thus: growth of efflux-deficient E. coli DRC39 – strain DRC39, OD650, 24 h, E. coli filamentation inducers, primary screen (AID 1178).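 Further: growth measured as culture turbidity by optical density at 650 nm; test concentration not given here.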 To be noted: E. coli DRC39 acrAB, higher = more signal, called active from +8 up or from −8 down.
Test [18] is described as follows: growth of efflux-deficient E. coli DRC39 – strain DRC39, OD650, 48 h, E. coli filamentation inducers, primary screen (AID 1179).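 Further: screen aims at cell division blockers that make cells filament.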 To be noted: E. coli DRC39 delta-acrAB growth, higher = more signal, called active from +8 up or from −8 down.
Test [19] in a line: viability profiling in RPMI8226 myeloma cells – cell-based, resazurin fluorescence, basal, 24 h, PK04 Diversity Set, profiling panel (AID 1180).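 Further: RPMI8826 multiple myeloma cell line at 5000 cells per well; test concentration not given here.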 Conditions: higher = more signal.
In test [20] the target is E3 ubiquitin-protein ligase XIAP (Homo sapiens) (UniProt P98170). Description: small molecules binding XIAP protein – biophysical, small-molecule microarray, fluorescence 635 nm, primary screen (AID 1181).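 Further: score merges 667 nm emission and signal to noise over triplicate slides.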 To be noted: higher = more signal.
Chain of E3 ubiquitin-protein ligase XIAP (Homo sapiens) (P98170 whole entry, looked up): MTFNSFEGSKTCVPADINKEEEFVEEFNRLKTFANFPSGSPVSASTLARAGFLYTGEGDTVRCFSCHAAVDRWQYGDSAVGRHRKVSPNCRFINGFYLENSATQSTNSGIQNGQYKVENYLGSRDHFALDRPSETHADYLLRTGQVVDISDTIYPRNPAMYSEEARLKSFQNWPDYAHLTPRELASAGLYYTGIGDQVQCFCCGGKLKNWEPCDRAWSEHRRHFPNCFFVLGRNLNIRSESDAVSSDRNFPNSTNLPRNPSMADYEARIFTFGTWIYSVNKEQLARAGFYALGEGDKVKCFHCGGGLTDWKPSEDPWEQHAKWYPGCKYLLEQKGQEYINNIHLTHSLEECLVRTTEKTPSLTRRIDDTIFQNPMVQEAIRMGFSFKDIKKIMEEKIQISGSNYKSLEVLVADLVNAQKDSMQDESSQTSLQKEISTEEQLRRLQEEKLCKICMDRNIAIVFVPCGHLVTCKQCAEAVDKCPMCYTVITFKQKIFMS

Turning to `[N-]=[N+]=NCc1ccccc1[C@H]1OC(c2ccc(OCCCO)cc2)=N[C@@]1(CCS(=O)(=O)c1ccccc1)C(=O)N1CCOCC1`, the z-score in [1] is 1.91; in test [2], 0.831; in test [3], 1.01; in test [4], -0.921; in test [5] it was 0.695; in test [6] it was -1.05. The z-score in test [7] is 0.455 (inactive); in test [8], -0.507; in [9], -0.877; in [10], 0.388 (inactive); in test [11] it was -0.0894; in test [12], 0.798 (inactive). The z-score in test [13] is -0.306 (inactive); in test [15], 0.631 (inactive); in test [16], 0.686 (inactive); in test [17], 0.186 (inactive); in test [18] it was -0.109 (inactive); in test [19], -0.8. Besides, the composite z-score was 0.274 (inactive) in [14] and -0.309 in test [20].
`COCCOC(=O)N1C(=O)[C@@]2(c3cc(C#CCNC(N)=O)ccc31)[C@H](C(=O)N1CCc3cc(OC)c(OC)cc3C1)[C@H]1C(=O)O[C@H](c3ccccc3)[C@H](c3ccccc3)N1[C@@H]2c1ccc(OCCO)cc1`: the z-score in test [1] is -0.21; in test [2], 0.743; in test [3], -0.0192; in test [4] it was 0.128; in [5], 0.115; in test [6], -0.691. In addition, the z-score in [7] is 1.66 (inactive); in test [8], -0.468; in test [9] it was -0.864; in test [10], 0.0245 (inactive); in test [11] it was 0.631; in test [12], 2.28 (inactive). Further, the z-score was 0.761 (inactive) in test [13]; 1.92 (inactive) in test [15]; 2.97 (inactive) in test [16]; 0.987 (inactive) in test [17]; 0.781 (inactive) in test [18]; 0.856 in [19]. In addition, the composite z-score was -0.232 (inactive) in [14] and 0.122 in test [20].
With `CCCN1C(=O)[C@@]2(CCC(=O)OC(C)(C)C)N=C(c3ccc(OCCCO)cc3)O[C@H]2c2ccccc21`, the z-score in test [1] is -1.32; in test [2], 1.24; in [3] it was -2.09; in test [4] it was -3.47; in [5], -4.43; in [6], 0.6. Besides, the z-score in test [7] is 2.43 (inactive); in [8], -1.26; in test [9], -0.421; in test [10], -0.778 (inactive); in [11], 0.803; in test [12] it was -1 (inactive). For the same compound, the z-score in test [13] was -1.86 (inactive); in test [15] it was 0.717 (inactive); in [16] it was 0.992 (inactive); in test [17], 0.923 (inactive); in test [18] it was 0.178 (inactive); in test [19], -3.16. The composite z-score in test [14] was -0.0393 (inactive); in test [20], 0.0223.
Take `O=C1OCCC/C=C\[C@H]2OC34C=CCN(Cn5nnc6ccccc65)C(=O)[C@H]3N(CCCCCO)C(=O)[C@@H]4C12` (stereo not given in full): the z-score in [1] is -0.452; in [2], 1.05; in [3], -1.02; in test [4] it was -0.496; in [5] it was 0.424; in [6], 0.19. Moreover, the z-score was 0.0884 (inactive) in [7]; -0.212 in test [8]; 0.37 in [9]; 0.0684 (inactive) in [10]; 0.502 in test [11]; -0.419 (inactive) in [12]. Moreover, the z-score in test [13] was 0.812 (inactive); in test [15] it was 0.193 (inactive); in test [16], -0.564 (inactive); in test [17], 0.376 (inactive); in test [18] it was -0.0083 (inactive); in test [19], 0.692. The composite z-score in [14] is -1.01 (inactive); in test [20], 0.178.
For the compound `O=C1OCCC=C[C@H]2OC34C=CCN(Cc5ccccc5)C(=O)[C@H]3N(CCCCCCO)C(=O)[C@@H]4C12` (stereo not given in full), the z-score in test [1] is 0.612; in test [2] it was -0.0143; in [3], 0.457; in test [4], 1.68; in [5], 0.581; in test [6] it was 0.445. For the same compound, the z-score in test [7] is 0.903 (inactive); in test [8] it was -0.0486; in test [9], -0.248; in [10], 1.33 (inactive); in test [11] it was 1.83; in test [12], 0.0187 (inactive). Moreover, the z-score is 0.654 (inactive) in [13]; -0.208 (inactive) in [15]; 0.589 (inactive) in test [16]; 0.759 (inactive) in [17]; 0.653 (inactive) in [18]; 0.183 in [19]. For the same compound, the composite z-score in test [14] is 0.261 (inactive); in test [20], -0.0918.
`Cc1ccc(S[C@]2(C(=O)NCc3ccccc3)CC(=O)N(Cc3ccccc3)[C@@H]2c2ccc(CO)cc2)cc1`: the z-score in [1] was 0.778; in [2] it was 0.147; in [3], 0.0772; in [4], -0.195; in test [5] it was -0.615; in [6] it was -0.452. Besides, the z-score in [7] is 0.645 (inactive); in [8], 0.0195; in [9] it was -0.172; in test [10] it was -0.114 (inactive); in test [11], -0.345; in [12], -0.27 (inactive). Moreover, the z-score is 0.0206 (inactive) in [13]; 0.429 (inactive) in [15]; 0.265 (inactive) in test [16]; -0.037 (inactive) in test [17]; -0.472 (inactive) in test [18]; -0.0925 in test [19]. For the same compound, the composite z-score in test [14] was -0.465 (inactive); in [20], -0.121.
On to `O=C1C2C=CC(C(O)c3ccc(B(O)O)cc3)N(Nc3ccccc3)C2C(=O)N1c1ccccc1` (stereo not given), for which the z-score was -1.52 in [1]; -0.305 in test [2]; -1.38 in [3]; -1.74 in [4]; -2.12 in test [5]; -2.75 in test [6]. Besides, the z-score in [7] is -0.654 (inactive); in test [8] it was -0.162; in [9], -0.613; in [10], -0.742 (inactive); in test [11], -1.28; in test [12], -0.841 (inactive). Besides, the z-score is -1.35 (inactive) in test [13]; 0.546 (inactive) in test [15]; 0.0003 (inactive) in test [16]; 0.17 (inactive) in [17]; -0.346 (inactive) in [18]; -1.59 in [19]. For the same compound, the composite z-score is -0.395 (inactive) in test [14] and 0.0623 in test [20].
For the compound `C=CCC(OC(C)=O)[C@@H]1[C@@H](N(Cc2ccc(-c3cccc(C(F)(F)F)c3)o2)C(=O)c2ccc(C)cc2)c2cc(OCCCO)ccc2N1C(=O)c1ccc(-c2ccccc2)cc1` (stereo not given in full), the z-score in test [1] was 1.18; in test [2], 0.345; in test [3] it was 1.65; in [4], 1.02; in test [5], 0.657; in test [6] it was 3.89. Also, the z-score in [7] was -1.29 (inactive); in [8], 0.866; in test [9], 0.112; in test [10] it was -0.0211 (inactive); in [11], 0.0024; in [12], -0.15 (inactive). For the same compound, the z-score in [13] was -0.936 (inactive); in test [15], 0.477 (inactive); in test [16], 0.677 (inactive); in test [17], -0.456 (inactive); in test [18], 0.0289 (inactive); in [19] it was 0.525. The composite z-score is -0.23 (inactive) in [14] and -0.127 in test [20].
